Reference: PubChem BioAssay (NCATS)
Inconclusive results are not listed. Unmarked numbers belong to inactive results. The source made the active and inactive calls. Calls come from the whole dose curve; as a rule, active = well fitted inhibition curve with a large enough effect; inconclusive = small, poorly fitted or top-dose-only effect; inactive = flat fitted curve, though single readings scatter.

test system: CP192; test: qHTS profiling for inhibitors of Plasmodium falciparum proliferation (AID 504749); note: nearly all actives have a fitted effect of over 60% in size;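 for activity, negative = inhibition: 0% = DMSO vehicle and full inhibition = artemisinin control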; details: P. falciparum in erythrocytes, SYBR Green DNA, 72 h; series mostly up to 28.7 µM; activity, negative = inhibition: at the top concentration
Procedure, shortened: (§1)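 SYBR Green fluorescence (ex 485 nm, em 535 nm) reports parasite DNA after 72 h compound exposure of infected red cells at 0.3% parasitemia, 2.5% hematocrit; signal normalized to 0.29 uM artemisinin and vehicle wells.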
Potency is the fitted concentration of half-maximal effect.

First: Cn1nnc2c(C(N)=O)ncn2c1=O
Second: Cc1ncc([N+](=O)[O-])n1CCO
The “activity, negative = inhibition” value of the first is lower: -2.54% for the first, 1.17% for the second.

First: CC(C)OC(=O)C(C(=O)OC(C)C)=C1SC=CS1
Second: CCN(C)C(=O)Oc1cccc([C@H](C)N(C)C)c1
The “activity, negative = inhibition” value of the first is higher: 7.2% for the first, 5.82% for the second.

Compared with `CC1=NN(c2ccccc2)C(=O)C1`, `NC(=O)N1c2ccccc2CC(=O)c2ccccc21` is lower in “activity, negative = inhibition” value: 2.85% for the first, -14.2% for the second.

First: CCc1c2c(nc3ccc(OC(=O)N4CCC(N5CCCCC5)CC4)cc13)-c1cc3c(c(=O)n1C2)COC(=O)[C@]3(O)CC
Second: CNC1CCCN(c2c(F)cc3c(=O)c(C(=O)O)cn(C4CC4)c3c2OC)C1 (stereo not given)
The “activity, negative = inhibition” value of the first is lower: 0.242% for the first, 2.04% for the second.

First: Cc1noc(NS(=O)(=O)c2ccc(N)cc2)c1C
Second: Cc1nnc(NS(=O)(=O)c2ccc(N)cc2)s1
The “activity, negative = inhibition” value of the first is higher: 5.42% for the first, -16.9% for the second.

Compared with `CN1CCN(c2c(F)cc3c(=O)c(C(=O)O)cn4c3c2OCN4C)CC1`, `COc1c(N2CCNC(C)C2)c(F)cc2c(=O)c(C(=O)O)cn(C3CC3)c12` (stereo not given) is higher in “activity, negative = inhibition” value: -15.4% for the first, -7.62% for the second.

Compared with `S=P(N1CC1)(N1CC1)N1CC1`, `CCCN[C@H]1CCc2nc(N)sc2C1` is lower in “activity, negative = inhibition” value: -1.63% for the first, -1.73% for the second.

Going from `CC[C@H](NC(C)C)[C@H](O)c1ccc(O)c2[nH]c(=O)ccc12` to `COc1ccc(C(=O)CC(=O)c2ccc(C(C)(C)C)cc2)cc1`, the “activity, negative = inhibition” value falls from -1.15% to -2.06%.

Going from `CC[C@H](C)C(=O)O[C@H]1C[C@@H](C)C=C2C=C[C@H](C)[C@H](CC[C@@H]3C[C@@H](O)CC(=O)O3)[C@H]21` to `CCC(C)(C)c1ccc(CC(C)CN2C[C@@H](C)O[C@@H](C)C2)cc1` (stereo not given in full), the “activity, negative = inhibition” value falls from 0.271% to 0.151%.

Going from `CCCc1cc(C(N)=S)ccn1` to `CCc1cc(C(N)=S)ccn1`, the “activity, negative = inhibition” value falls from 12.5% to 0.0933%.

Compared with `CC(C)(C#N)c1cc(Cn2cncn2)cc(C(C)(C)C#N)c1`, `CNS(=O)(=O)Cc1ccc2[nH]cc(CCN(C)C)c2c1` is higher in “activity, negative = inhibition” value: -17.4% for the first, 1.21% for the second.

Compared with `CC(C)(Sc1cc(C(C)(C)C)c(O)c(C(C)(C)C)c1)Sc1cc(C(C)(C)C)c(O)c(C(C)(C)C)c1`, `COC(=O)Nc1nc2ccc(C(=O)c3ccccc3)cc2[nH]1` is lower in “activity, negative = inhibition” value: -0.753% [at 12.8 µM] for the first, -22% [at 12.8 µM] for the second.

In the case of `CN(C)c1ccc(C(=C2C=CC(=[N+](C)C)C=C2)c2ccc(N(C)C)cc2)cc1`, the Potency is reported as 0.757 µM (active).
For `COc1cc(NCc2ccc3nc(N)nc(N)c3c2C)cc(OC)c1OC`, the Potency was 3.01 µM (active).

test system: CP194; test: as above; details: P. falciparum in erythrocytes, SYBR Green DNA, 72 h; series mostly up to 28.7 µM; activity, negative = inhibition: at the top concentration
Procedure, shortened: as §1

Going from `Cn1nnc2c(C(N)=O)ncn2c1=O` to `Cc1ncc([N+](=O)[O-])n1CCO`, the “activity, negative = inhibition” value rises from -8.14% to 3.26%.

Going from `CC(C)OC(=O)C(C(=O)OC(C)C)=C1SC=CS1` to `CC[C@H](C)C(=O)O[C@H]1C[C@@H](C)C=C2C=C[C@H](C)[C@H](CC[C@@H]3C[C@@H](O)CC(=O)O3)[C@H]21`, the “activity, negative = inhibition” value rises from -0.769% to -0.164%.

Going from `CC1=NN(c2ccccc2)C(=O)C1` to `Cc1noc(NS(=O)(=O)c2ccc(N)cc2)c1C`, the “activity, negative = inhibition” value rises from -3.64% to -1.94%.

Going from `CCc1c2c(nc3ccc(OC(=O)N4CCC(N5CCCCC5)CC4)cc13)-c1cc3c(c(=O)n1C2)COC(=O)[C@]3(O)CC` to `CN1CCN(c2c(F)cc3c(=O)c(C(=O)O)cn4c3c2OCN4C)CC1`, the “activity, negative = inhibition” value falls from -0.971% to -3.66%.

Compared with `S=P(N1CC1)(N1CC1)N1CC1`, `CCCN[C@H]1CCc2nc(N)sc2C1` is lower in “activity, negative = inhibition” value: 1.19% for the first, -0.733% for the second.

Compared with `CC[C@H](NC(C)C)[C@H](O)c1ccc(O)c2[nH]c(=O)ccc12`, `CCCc1cc(C(N)=S)ccn1` is higher in “activity, negative = inhibition” value: -2.26% for the first, -0.812% for the second.

Going from `COC(=O)Nc1nc2ccc(Sc3ccccc3)cc2[nH]1` to `CC(C)(Sc1cc(C(C)(C)C)c(O)c(C(C)(C)C)c1)Sc1cc(C(C)(C)C)c(O)c(C(C)(C)C)c1`, the “activity, negative = inhibition” value rises from -3.04% [at 12.8 µM] to 3.66% [at 12.8 µM].
